This is an account of results in PubChem BioAssay (NCATS).

The target in assay [1] is Glutathione peroxidase 1 (Homo sapiens) (UniProt P07203). Briefly: Primary qHTS Assay for Inhibitors of Recombinant Selenoprotein Glutathione Peroxidase 1 (GPX1) (AID 1845191). Further: nearly all actives have a fitted effect of over 65% in size. Further: potency means the concentration at half of the fitted maximal effect. On activity, negative = inhibition: on the % scale 0 is the no-effect control and ±100 the full control effect. In outline: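 GR-coupled readout: NADPH consumption tracked by fluorescence, ex 340/em 450 nm, at t=0 and after 15 min at RT. Final mix 10 nM GPX1, 1 mM GSH, 0.5 mM CHP, 0.5 mM NADPH, 100 nM GR, 0.01% BSA, following 30 min enzyme–compound preincubation.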
A general note: Quantitative high-throughput screening tests each substance at several concentrations.

For assay [2], the target named is Phospholipid hydroperoxide glutathione peroxidase GPX4 (Homo sapiens) (UniProt P36969). As to the kind of experiment: Primary qHTS Assay for Inhibitors of Recombinant Selenoprotein Glutathione Peroxidase 4 (GPX4) (AID 1845192). Further: nearly all actives have a fitted effect of over 65% in size. Further: potency means the concentration at half of the fitted maximal effect. On activity change, negative = inhibition: series mostly up to about 50 µM; on the % scale 0 is the no-effect control and ±100 the full control effect. The method, boiled down:
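Steps: GPX4 plus compound, 30 min RT; add GR/GSH/NADPH master mix; start with cumene hydroperoxide; read 340/450 nm fluorescence at 0 and 15 min. Finals were 200 nM GPX4, 1 mM GSH, 0.5 mM CHP, 0.5 mM NADPH, 100 nM GR.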

For assay [3], the target named is Luciferin 4-monooxygenase (Photinus pyralis) (UniProt P08659). Briefly: Primary firefly luciferase (FLuc) qHTS assay for identification of artifact compounds. (AID 1845220). Further: nearly all actives have a fitted effect of over 60% in size. Further: potency means the concentration at half of the fitted maximal effect.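 On activity change, negative = inhibition: series mostly up to about 54 µM; plate controls were DMSO vehicle for no effect and no enzyme for full effect.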 The method, boiled down:
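Titrated compounds were incubated 15 min at RT, protected from light, with luciferin and ATP at 10 uM; reaction started with 10 nM FLuc, luminescence imaged at 5 min, and concentration-response fitted by Hill equation.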

A short description of assay [4]: Primary fluorescence-based thiol-reactive (MSTI) qHTS assay for identification of artifact compounds. (AID 1845221). Further: nearly all actives have a fitted effect of over 65% in size. Further: potency means the concentration at half of the fitted maximal effect.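 On activity change, negative = thiol reactive: series mostly up to about 54 µM; thiol-reactive compounds lower the probe fluorescence signal.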 The method, boiled down:
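First, 4 uM MSTI in 2% DMSO/PBS pH 7.4 was dispensed; next, compounds were added; then plates sat 1 h at room temperature without light. Finally, emission at 598 nm was recorded.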

The test system of assay [5] is Nanoluciferase (engineered Oplophorus gracilirostris luciferase). As to the kind of experiment: Primary Nanoluciferase (NLuc) qHTS assay for identification of artifact compounds. (AID 1845222). Further: potency means the concentration at half of the fitted maximal effect.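 On activity, negative = inhibition: NLuc secreted into diluted conditioned medium of S16 cells; series mostly up to about 54 µM; 0% = DMSO and -100% = no enzyme.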 The method, boiled down: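 qHTS format, against NLuc in S16 cell-conditioned medium. Nano-Glo substrate 1:100 was added after 15 min at room temperature. Luminescence was taken after a further 5 min.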

Assay [6] can be described thus: Primary redox qHTS assay for identification of artifact compounds. (AID 1845223).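 Further: 0% = DMSO and 100% = reference compound.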 In outline:
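Redox-cycling detection via DTT (250 uM final) oxidation coupled to Amplex Red (25 uM)/HRP (250 mU/mL) in HBSS. 15 min preincubation plus 30 min after DTT, room temperature. Ex/Em 525/598 nm; 4-parameter Hill fit against DMSO and 10 uM DA3003.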

Unmarked numbers belong to inactive results. Records with an inconclusive call do not appear. Active and inactive are the calls of the source. The call rests on the fitted dose curve; in most records, active means well fitted curve in the direction sought with a large enough effect; inconclusive means small, poorly fitted or top-dose-only effect, or another doubt; inactive means no such curve, though single readings can be large; an effect the other way counts as inactive or inconclusive.

Sequence of Phospholipid hydroperoxide glutathione peroxidase GPX4 (Homo sapiens) (P36969 whole entry, looked up): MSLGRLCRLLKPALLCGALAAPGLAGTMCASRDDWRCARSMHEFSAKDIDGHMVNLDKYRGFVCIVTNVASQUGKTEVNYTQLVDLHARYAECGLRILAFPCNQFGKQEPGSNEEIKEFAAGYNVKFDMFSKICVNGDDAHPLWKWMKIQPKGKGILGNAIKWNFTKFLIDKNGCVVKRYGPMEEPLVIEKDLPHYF
Sequence of Glutathione peroxidase 1 (Homo sapiens) (P07203 whole entry, looked up): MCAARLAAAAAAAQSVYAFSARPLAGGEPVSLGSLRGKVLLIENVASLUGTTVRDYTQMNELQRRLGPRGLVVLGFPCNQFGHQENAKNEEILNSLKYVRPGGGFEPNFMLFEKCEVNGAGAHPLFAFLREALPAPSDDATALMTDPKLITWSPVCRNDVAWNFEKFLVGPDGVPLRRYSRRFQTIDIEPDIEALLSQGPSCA

As for `CCOc1ccc(S(=O)(=O)N2CCCCCC2)c2ccccc12`, the Potency result in assay [1], in assay [2], in assay [3], in assay [4], in assay [5] and in assay [6] was “inactive” in each case.

As to `Cc1cn2cc(C(=O)N(C)CCO)cc(NC3CCOc4cccc(C)c43)c2n1` (centres undefined), the Potency entry in assay [1], in assay [2], in assay [3], in assay [4], in assay [5] and in assay [6] was “inactive” each time.

In the case of `Nc1nc(O)c(C2=C3C(=Nc4ccccc43)C(=O)NCC2)[nH]1`, the Potency result in assay [1], in assay [2], in assay [3], in assay [4], in assay [5] and in assay [6] was “inactive” each time.

Take `COc1ccc(Oc2c(Cl)cnn(-c3cc(C)cc(C)c3)c2=O)cc1`: the Potency result in assay [1], in assay [2], in assay [3], in assay [4], in assay [5] and in assay [6] was “inactive” in each case.

Take `O=C(NCCCc1ccccc1)C1CCC(CNS(=O)(=O)c2cccc3nsnc23)CC1` (centres undefined): the Potency result in assay [1], in assay [2], in assay [3], in assay [4], in assay [5] and in assay [6] was “inactive” each time.

With `FC(F)(F)c1ccc(/C=C/c2nc(COc3ccc(CCCCn4ccnn4)cc3)co2)cc1`, the Potency entry in assay [1], in assay [2], in assay [3], in assay [4], in assay [5] and in assay [6] was “inactive” in each case.

Turning to `Cc1cc(F)ccc1-c1nc(NCCN=C(N)NC#N)nc2c1ccc(=O)n2-c1c(F)cccc1F`, the Potency in assay [1] was 20.2 µM (active); in assay [2], 22.7 µM (active). Moreover, the Potency result in assay [3], in assay [4], in assay [5] and in assay [6] was “inactive” throughout.

Take `COCCN(C(=O)c1cc(OC)c(OC)c(OC)c1)c1nc(-c2ccccc2)cs1`: the Potency result in assay [1], in assay [2], in assay [3], in assay [4], in assay [5] and in assay [6] was “inactive” throughout.

Turning to `CCc1cnc(N2CCC(c3nc(COc4ccc(-n5cnnn5)cc4)cs3)CC2)nc1`, the Potency entry in assay [1], in assay [2], in assay [3], in assay [4], in assay [5] and in assay [6] was “inactive” each time.

For `O=C(NCCCN1CCC2(CC1)OCc1ccccc12)[C@H]1CCCN1Cc1ccccc1`, the Potency result in assay [1], in assay [2], in assay [3], in assay [4], in assay [5] and in assay [6] was “inactive” throughout.

As for `C#CCCCn1cc(-c2cccc3c2N[C@H](C)CC(=O)N3)cn1`, the Potency result in assay [1], in assay [2], in assay [3], in assay [4], in assay [5] and in assay [6] was “inactive” each time.

As to `C[C@H]1CC[C@@]2(OC1)O[C@H]1CC3[C@@H]4CC[C@@H]5C[C@@H](O[C@@H]6O[C@H](CO)[C@@H](O[C@@H]7O[C@H](CO[C@@H]8OC[C@@H](O)[C@H](O)[C@H]8O)[C@@H](O[C@@H]8O[C@H](CO)[C@H](O)[C@H](O)[C@H]8O)[C@H](O)[C@H]7O)[C@H](O)[C@H]6O)CC[C@]5(C)C4CC[C@]3(C)[C@H]1[C@@H]2C` (some centres undefined), the Potency entry in assay [1] and in assay [2] was “inactive” each time. For the same compound, the activity change, negative = inhibition in assay [3] was 2.09% [at 11.6 µM]. Further, the activity change, negative = thiol reactive in assay [4] was 133% [at 11.5 µM]. Further, in assay [5], the activity, negative = inhibition is 2.05% [at 11.6 µM]. For the same compound, the redox activity (% of DA3003) in assay [6] was 17.1% [at 11.5 µM].

On to `CN1CCN(Cc2ccc(NC(=O)Cc3ccc(Oc4cc(NC(=O)C5CC5)ncn4)cc3)cc2C(F)(F)F)CC1`, for which the Potency result in assay [1], in assay [2], in assay [3], in assay [4], in assay [5] and in assay [6] was “inactive” throughout.

Consider `Cc1cccc(C#Cc2cc(F)cc(C#N)c2)n1`, for which the Potency entry in assay [1], in assay [2], in assay [3], in assay [4], in assay [5] and in assay [6] was “inactive” in each case.

As for `CN1CCN(S(=O)(=O)c2ccc(-c3cnc(N)c(C(=O)Nc4cccnc4)n3)cc2)CC1`, the Potency entry in assay [1], in assay [2], in assay [3], in assay [4], in assay [5] and in assay [6] was “inactive” each time.

Regarding `CC(=O)N1CCN(CCOc2ccc(C3CCN(C4=Nn5c(nnc5C(F)(F)F)CC4)CC3)cc2)CC1`, the Potency result in assay [1], in assay [2], in assay [3], in assay [4], in assay [5] and in assay [6] was “inactive” in each case.

For the compound `C=C1C(=O)O[C@@H]2[C@H]3C(C)=CC(=O)C3=C(C)[C@@H](OC(=O)/C(C)=C\C)[C@H](O)[C@@H]12`, the Potency entry in assay [1], in assay [2], in assay [3], in assay [4] and in assay [6] was “inactive” in each case. Moreover, the Potency in assay [5] is 9.31 µM (active).

Take `O=C(Nc1cccc(C(F)(F)F)c1)Nc1ccc(Br)cc1-c1nn[nH]n1`: the Potency result in assay [1], in assay [2], in assay [3], in assay [4], in assay [5] and in assay [6] was “inactive” throughout.

With `CC(C)(C)c1ccc(-c2nc3c(N4CCN(Cc5ccc6nccnc6c5)CC4)cccc3[nH]2)cc1`, the Potency result in assay [1], in assay [2], in assay [5] and in assay [6] was “inactive” each time. In addition, the results for the Potency in assay [3] and in assay [4] were 1.51 µM (active) and 6.7 µM (active), respectively.

On to `O=C(c1cc(Cc2n[nH]c(=O)c3ccccc23)ccc1F)N1CCCNCC1`, for which the Potency entry in assay [1], in assay [2], in assay [3], in assay [4], in assay [5] and in assay [6] was “inactive” each time.

With `COc1cccc(-c2cc(F)ccc2C2Cc3nc(N)nc(C)c3C(=O)N2)n1` (centres undefined), the Potency result in assay [1], in assay [2], in assay [3], in assay [4], in assay [5] and in assay [6] was “inactive” throughout.

`COC1=CC(=O)C[C@@H](C)[C@@]12Oc1c(Cl)c(OC)cc(OC)c1C2=O`: the Potency result in assay [1], in assay [2], in assay [3], in assay [4], in assay [5] and in assay [6] was “inactive” in each case.

For `Cc1ccc(NC(=O)c2ccc(CN3CCNCC3)cc2)cc1Nc1nccc(-c2cccnc2)n1`, the Potency result in assay [1], in assay [2], in assay [4], in assay [5] and in assay [6] was “inactive” in each case. The Potency in assay [3] is 6.75 µM (active).

For `Cc1nc(C#Cc2ccnc(Cl)c2)c(C)n1-c1ccc(F)cc1`, the Potency result in assay [1], in assay [2], in assay [3], in assay [4], in assay [5] and in assay [6] was “inactive” in each case.
